Consider 26 molecules from PubChem BioAssay (EPA / NIEHS).

Records with an inconclusive call do not appear. Calls of active or inactive are those of the source. Rule for the calls: active = hit-call score of the fitted dose curve at least 0.9, where 1 is the maximum; inconclusive = response in the unintended direction; inactive = score below 0.9.

This assay in a line: ACEA_ER_AUC_viability: ACEA Biosciences xCELLigence Real-Time Cell Analysis on Estrogen Receptor Agonism for Viability (AID 2283782).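 Note: hit means loss of impedance signal meaning reduced cell growth or viability.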 Summed up: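 Continuous-exposure impedance cell analysis uses T-47D cells in charcoal-stripped serum, eight 1:4 dilutions topping at 100 uM final, biological duplicate. Area under the growth curve at 80 h is fitted against DMSO baseline.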
Take `CC(C)(CO)[C@@H](O)C(=O)NCCC(=O)O`: the molecule was called inactive.
In the case of `C=CCCC(=O)/C=C/C1C(C)=CCCC1(C)C` (stereo unspecified), the AC50 – broadly, the midpoint of the concentration-response curve, whichever way the signal moves – is 68.8 µM (active).
Consider `OCCCCC(O)CO` (stereo unspecified), for which the molecule was classed as inactive.
As to `CC(=O)Nc1ccc(C(=O)CCl)cc1`, the AC50 is 21.5 µM (active).
On to `C=C(C)C(=O)OCC(CC)(COC(=O)C(=C)C)COC(=O)C(=C)C`, for which the molecule was called inactive.
The same measure, in the same setting: for `CCC(=O)OCCOc1ccccc1` the value was “inactive”.
In the case of `CC(=O)C(C)O` (stereo unspecified), the result was inactive.
Regarding `CC(C)(N=C=O)c1cccc(C(C)(C)N=C=O)c1`, the AC50 is 33.1 µM (active).
Take `COc1ccc(CCC(C)=O)cc1`: the call was inactive.
As to `CCc1ccc(O)c(OC)c1`, the call was inactive.
As for `Oc1c(Cl)cc(Cl)c(Cl)c1Cc1c(O)c(Cl)cc(Cl)c1Cl`, the half-maximal activity concentration (AC50) was 5.27 µM (active).
Consider `C1=CC2C3C=CC(C3)C2C1` (stereo unspecified), for which the molecule was called inactive.
In the case of `C=CCN(CC=C)CC=C`, the AC50 was 61.2 µM (active).
`CCCC(=O)OCCc1ccccc1`: the AC50 is 25.7 µM (active).
For `C=C(C)[C@H]1CC=C(C)C(=O)C1`, the call was inactive.
Turning to `CCCCN(CCCC)C(=O)N(CCCC)CCCC`, the AC50 is 80.4 µM (active).
On to `C=C(CC(=O)O)C(=O)O`, for which the call was inactive.
With `CCC1CCCCC1`, the AC50 was 75.8 µM (active).
For the molecule `CS(=O)(=O)c1ccc(Cl)cc1`, the molecule was called inactive.
With `CC1(C)C2=CCCC(C)(C)[C@]23CC[C@H]1C3`, the AC50 was 78.4 µM (active).
Turning to `CC(=O)NCCO`, the call was inactive.
`CC(C)(C)c1ccc(C(=O)O)cc1`: the AC50 was 50 µM (active).
Take `C=Cc1ccncc1`: the AC50 was 37.3 µM (active).
Take `Cc1occc(=O)c1OC(=O)C(C)C`: the call was inactive.
Consider `c1ccc(CN(Cc2ccccc2)Cc2ccccc2)cc1`, for which the AC50 is 89 µM (active).
On to `Nc1ccc(Cl)c([N+](=O)[O-])c1`, for which the call was inactive.
